Records with an inconclusive call do not appear. Calls of active or inactive are those of the source. Calls come from the whole dose curve; as a rule, active = well fitted inhibition curve with a large enough effect; inconclusive = small, poorly fitted or top-dose-only effect; inactive = flat fitted curve, though single readings scatter.
Assays:
[1] = qHTS profiling for inhibitors of Plasmodium falciparum proliferation (AID 504749); note: nearly all actives have a fitted effect of over 60% in size;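 for activity, negative = inhibition: 0% = DMSO vehicle and full inhibition = artemisinin control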; conditions: P. falciparum in erythrocytes, SYBR Green DNA, 72 h
How it was run: (§1)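 Fluorescence of SYBR Green-bound parasite DNA, read at 485/535 nm, served as the growth measure. Infected erythrocytes were cultured with compound 72 h; artemisinin (0.29 uM) and DMSO wells defined the normalization range.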

3D7 = assay: as above; conditions: P. falciparum in erythrocytes, SYBR Green DNA, 72 h; series mostly up to 28.7 µM
How it was run: as §1

7G8 = assay: as above; conditions: P. falciparum in erythrocytes, SYBR Green DNA, 72 h; series mostly up to 28.7 µM
How it was run: as §1

AA1029 = assay: as above; conditions: P. falciparum in erythrocytes, SYBR Green DNA, 72 h; series mostly up to 28.7 µM
How it was run: as §1

AS120 = assay: as above; conditions: P. falciparum in erythrocytes, SYBR Green DNA, 72 h; series mostly up to 28.7 µM
How it was run: as §1

ATS189 = assay: as above; conditions: P. falciparum in erythrocytes, SYBR Green DNA, 72 h; series mostly up to 28.7 µM
How it was run: as §1

ATS95 = assay: as above; conditions: P. falciparum in erythrocytes, SYBR Green DNA, 72 h; series mostly up to 28.7 µM
How it was run: as §1

C2A = assay: as above; conditions: P. falciparum in erythrocytes, SYBR Green DNA, 72 h; series mostly up to 28.7 µM
How it was run: as §1

CP185 = assay: as above; conditions: P. falciparum in erythrocytes, SYBR Green DNA, 72 h; series mostly up to 28.7 µM
How it was run: as §1

CP191 = assay: as above; conditions: P. falciparum in erythrocytes, SYBR Green DNA, 72 h; series mostly up to 28.7 µM
How it was run: as §1

CP192 = assay: as above; conditions: P. falciparum in erythrocytes, SYBR Green DNA, 72 h; series mostly up to 28.7 µM
How it was run: as §1

CP194 = assay: as above; conditions: P. falciparum in erythrocytes, SYBR Green DNA, 72 h; series mostly up to 28.7 µM
How it was run: as §1

CP201 = assay: as above; conditions: P. falciparum in erythrocytes, SYBR Green DNA, 72 h; series mostly up to 28.7 µM
How it was run: as §1

CP203 = assay: as above; conditions: P. falciparum in erythrocytes, SYBR Green DNA, 72 h; series mostly up to 28.7 µM
How it was run: as §1

CP211 = assay: as above; conditions: P. falciparum in erythrocytes, SYBR Green DNA, 72 h; series mostly up to 28.7 µM
How it was run: as §1

CP215 = assay: as above; conditions: P. falciparum in erythrocytes, SYBR Green DNA, 72 h; series mostly up to 28.7 µM
How it was run: as §1

CP217 = assay: as above; conditions: P. falciparum in erythrocytes, SYBR Green DNA, 72 h; series mostly up to 28.7 µM
How it was run: as §1

[2] = at 28.7 µM (top of the series), parasite line A
[3] = at 28.7 µM (top of the series), parasite line B
Potency is the fitted concentration of half-maximal effect.

CCOC(C)=O
inactive: activity, negative = inhibition [1, 2] 0.182% | activity, negative = inhibition [1, 3] 7.53% | Potency (3D7) | Potency (7G8) | Potency (AA1029) | Potency (AS120) | Potency (ATS189) | Potency (ATS95) | Potency (C2A) | Potency (CP185) | Potency (CP191) | Potency (CP192) | Potency (CP194) | Potency (CP201) | Potency (CP203) | Potency (CP211) | Potency (CP215) | Potency (CP217)

CC(C)(C)C(=O)OCOC(=O)[C@@H]1N2C(=O)[C@@H](N=CN3CCCCCC3)[C@H]2SC1(C)C
inactive: activity, negative = inhibition ([1]; at 12.8 µM (top of the series), parasite line A) 1.15% | activity, negative = inhibition ([1]; at 12.8 µM (top of the series), parasite line B) 5.1% | Potency (3D7) | Potency (7G8) | Potency (AA1029) | Potency (AS120) | Potency (ATS189) | Potency (ATS95) | Potency (C2A) | Potency (CP185) | Potency (CP191) | Potency (CP192) | Potency (CP194) | Potency (CP201) | Potency (CP203) | Potency (CP211) | Potency (CP215) | Potency (CP217)

COC(=O)C1=C(C#N)NC(C)=C(C(=O)OC(C)C)C1c1cccc([N+](=O)[O-])c1 (stereo not drawn)
active: Potency ([1]; parasite line A) 8.91 µM | Potency ([1]; parasite line B) 11.2 µM | Potency (3D7) 8.91 µM | Potency (7G8) 10 µM | Potency (AA1029) 11.2 µM | Potency (AS120) 8.91 µM | Potency (ATS189) 11.2 µM | Potency (ATS95) 11.2 µM | Potency (C2A) 11.2 µM | Potency (CP185) 7.94 µM | Potency (CP191) 11.2 µM | Potency (CP194) 12 µM | Potency (CP203) 7.57 µM | Potency (CP211) 9.53 µM | Potency (CP217) 11.2 µM

COC(C(=O)C(O)C(C)O)C1Cc2cc3cc(OC4CC(OC5CC(O)C(O)C(C)O5)C(O)C(C)O4)c(C)c(O)c3c(O)c2C(=O)C1OC1CC(OC2CC(OC3CC(C)(O)C(O)C(C)O3)C(O)C(C)O2)C(O)C(C)O1 (stereo not drawn)
active: Potency ([1]; parasite line A) 0.158 µM | Potency ([1]; parasite line B) 0.224 µM | Potency (3D7) 0.282 µM | Potency (7G8) 0.0708 µM | Potency (AA1029) 0.141 µM | Potency (AS120) 0.112 µM | Potency (ATS189) 0.282 µM | Potency (ATS95) 0.178 µM | Potency (C2A) 0.251 µM | Potency (CP185) 0.251 µM | Potency (CP191) 0.224 µM | Potency (CP192) 3.01 µM | Potency (CP194) 3.01 µM | Potency (CP201) 2.69 µM | Potency (CP203) 3.01 µM | Potency (CP211) 2.69 µM | Potency (CP215) 2.39 µM | Potency (CP217) 0.282 µM

O=C(COc1ccc(Cl)cc1)OCCNC12CC3CC(CC(C3)C1)C2
inactive: activity, negative = inhibition [1, 2] 9.51% | activity, negative = inhibition [1, 3] 10.7% | Potency (3D7) | Potency (7G8) | Potency (AA1029) | Potency (AS120) | Potency (ATS189) | Potency (ATS95) | Potency (C2A) | Potency (CP185) | Potency (CP191) | Potency (CP192) | Potency (CP194) | Potency (CP201) | Potency (CP203) | Potency (CP211) | Potency (CP215) | Potency (CP217)

O=C(O)c1cc(O)c2c(c1)[O][Bi][O]2
inactive: activity, negative = inhibition [1, 2] -9.75% | activity, negative = inhibition [1, 3] 14.4% | Potency (3D7) | Potency (7G8) | Potency (AA1029) | Potency (AS120) | Potency (ATS189) | Potency (ATS95) | Potency (C2A) | Potency (CP185) | Potency (CP191) | Potency (CP192) | Potency (CP194) | Potency (CP201) | Potency (CP211) | Potency (CP217)

CCCCC(C)(O)C/C=C/[C@H]1[C@H](O)CC(=O)[C@@H]1CCCCCCC(=O)OC (stereo partly drawn)
inactive: activity, negative = inhibition [1, 2] 0.758% | activity, negative = inhibition [1, 3] 3.16% | Potency (3D7) | Potency (7G8) | Potency (AA1029) | Potency (AS120) | Potency (ATS189) | Potency (ATS95) | Potency (C2A) | Potency (CP185) | Potency (CP191) | Potency (CP192) | Potency (CP194) | Potency (CP201) | Potency (CP203) | Potency (CP211) | Potency (CP217)

CCCCCC(CC)COC(=O)CC(C(=O)OCC(CC)CCCC)S(=O)(=O)O (stereo not drawn)
inactive: activity, negative = inhibition [1, 2] 7.28% | activity, negative = inhibition [1, 3] 3.54% | Potency (3D7) | Potency (7G8) | Potency (AA1029) | Potency (AS120) | Potency (ATS189) | Potency (ATS95) | Potency (C2A) | Potency (CP185) | Potency (CP191) | Potency (CP217)

CCNC(=O)[C@@H]1CCCN1C(=O)[C@H](CCCN=C(N)N)NC(=O)[C@H](CC(C)C)NC(=O)[C@@H](Cc1c[nH]c2ccccc12)NC(=O)[C@H](Cc1ccc(O)cc1)NC(=O)[C@H](CO)NC(=O)[C@H](Cc1c[nH]c2ccccc12)NC(=O)[C@H](Cc1cnc[nH]1)NC(=O)[C@@H]1CCC(=O)N1
active: Potency ([1]; parasite line A) 4.47 µM | Potency ([1]; parasite line B) 5.62 µM | Potency (3D7) 7.08 µM | Potency (7G8) 1.12 µM | Potency (AA1029) 3.16 µM | Potency (AS120) 4.47 µM | Potency (ATS189) 8.91 µM | Potency (ATS95) 4.47 µM | Potency (C2A) 7.08 µM | Potency (CP185) 11.2 µM | Potency (CP191) 7.94 µM | Potency (CP192) 9.53 µM | Potency (CP194) 7.57 µM | Potency (CP201) 15.1 µM | Potency (CP203) 6.75 µM | Potency (CP211) 6.75 µM | Potency (CP215) 13.5 µM | Potency (CP217) 7.08 µM

COc1ccc2c3c1O[C@H]1C[C@@H](O)C=C[C@@]31CCN(C)C2
inactive: activity, negative = inhibition [1, 2] 7.86% | activity, negative = inhibition [1, 3] -0.584% | Potency (3D7) | Potency (7G8) | Potency (AA1029) | Potency (AS120) | Potency (ATS189) | Potency (ATS95) | Potency (C2A) | Potency (CP185) | Potency (CP191) | Potency (CP192) | Potency (CP194) | Potency (CP201) | Potency (CP203) | Potency (CP211) | Potency (CP215) | Potency (CP217)

Source: PubChem BioAssay (NCATS)
